Bioassay records (PubChem)
Vif inh: inhibitors of HIV Vif. AID 602346. inhibition, % at 7.49 µM. HEK293T cells, Vif self-association by quenched fluorescence, imaging, 24 h. actives 0.35% (n = 340,000); in the data active = inhibition above about 50%, passing the limit was not always enough; inconclusive = no clear call, values can overlap the other calls; inactive = below about 31%
Wnt bcat act: activates Wnt/beta-catenin signaling in a reporter cell assay. activator, plate reader. activation, % at 9.35 µM. actives 1.2% (n = 300,000); in the data active = activation above about 30%, passing the limit was not always enough; inconclusive = no clear call, values can overlap the other calls
PfHsp90 set2: reduces growth (ATP signal) of yeast expressing P. falciparum Hsp90; S. cerevisiae expressing PfHsp90, BacTiter-Glo ATP, 48 h; yeast lacking PDR1 and PDR3 efflux regulators; inhibition, % at 9.4 µM; actives 0.32% (n = 310,000);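 active = every replicate shows inhibition above about 80%, whatever the replicate mean, limit read from the data; inconclusive = mean inhibition reaches the set limit but some replicate falls short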
esBAF inh: blocks esBAF chromatin remodeling in mouse ES cells; Bmi1-luciferase knock-in reporter, 24 h; 100% = twice the neutral-well signal; reporter increase, % at 12.5 µM; actives 2% (n = 350,000); in the data active = activation above about 40%; inconclusive = no clear call, values can overlap the other calls;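 also: a rise in the Bmi1 reporter signal indicates esBAF inhibition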
N-glyco inh: N-linked glycosylation inhibition; D54 ERlucT glycosylation luciferase reporter, 24 h; percent of 100 nM tunicamycin response; reporter increase, % at 12.5 µM; actives 0.23% (n = 360,000); AID 588692;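 active = mean luciferase reporter signal, scaled so untreated is 0 and the glycosylation-blocking control 100, at or above a set limit in every replicate; inconclusive = mean reaches the limit but not every replicate does; inactive = mean below the limit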;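 also: luciferase carries N-glycosylation sites so blocking glycosylation raises the light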
MITF act: activators of MITF-driven TRPM1 promoter activity in SK-MEL-5 cells. SK-MEL-5 TRPM1-promoter luciferase, 24 h; % of positive control, neutral wells = 0. activation, % at 12.5 µM. actives 0.75% (n = 300,000). AID 588334;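 active = mean activation of at least 80% with every replicate also reaching 80%; inconclusive = mean reaches 80% but some replicate falls short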
Numbers stand for hits; 0 = inactive; ? = inconclusive; - = no result given. Most compounds without a hit are left out; they make up all but 3% or so of the library.

SMILES | Vif inh | Wnt bcat act | PfHsp90 set2 | esBAF inh | N-glyco inh | MITF act
CC(C)(CO)NC(=O)C(c1ccccc1)c1ccccc1 | 0 | - | 0 | 0 | 0 | 0
CN(C)c1ccc(/C=N/NC(=O)c2ccn(C)n2)cc1 | 0 | 34 | 0 | - | 0 | 0
COc1ccccc1C(=O)Nc1cc2cc(Br)ccc2oc1=O | 0 | 0 | 0 | 26.6 | 0 | 0
N#C/C(=N\Nc1ccc(Br)cc1)C(=N)N1CCOCC1 | 0 | 0 | 0 | 56 | 0 | 92
O=S(=O)(NCc1cc(-c2ccccc2Cl)no1)c1ccccc1 | 0 | 0 | 0 | 0 | 0 | 0
Cc1ccc(/C=N/Nc2nc3ccccc3[nH]2)s1 | 0 | 156.4 | 0 | - | 0 | 0
O=C(Nc1ccc(Br)cc1)c1cc2ccccn2n1 | 0 | 53 | 0 | - | 0 | 0
Cc1nnc(NC(=O)c2cccc(NC(=O)C(C)C)c2)s1 | 0 | - | 0 | 0 | 0 | 0
N/C(=N\OC(=O)c1ccc2ccccc2c1)c1ccccn1 | 0 | 0 | 0 | 0 | 0 | 0
COC(=O)c1ccc(NC(=O)Cc2ccc(F)cc2)cc1 | 0 | 0 | - | 0 | 0 | 0
COCCN(C(=O)COC(=O)COc1ccc2c(c1)CCC2)c1c(N)n(Cc2ccccc2)c(=O)[nH]c1=O | 0 | 0 | 0 | 0 | 0 | 0
CCCn1cc(NC(=O)c2cc(-c3ccccc3)on2)cn1 | 0 | - | 0 | 52.8 | 0 | 0
Cc1ccc(C)c(CSc2nnc(-c3cccnc3)o2)c1 | 0 | - | 0 | 0 | 0 | 0
COC(=O)CSc1nc2ccc(C)cc2cc1C#N | 0 | 67 | 0 | - | 0 | 0
Cc1ccccc1NC(=O)C1COc2ccccc2O1 (stereo not given) | 0 | 0 | 0 | 0 | 0 | 0
CCOC(=O)Nc1ccc2c3c(cccc13)-c1ccccc1-2 | 0 | 0 | 0 | 45.8 | 0 | 0
Cc1[nH]c2ccccc2c1/C=N/NC(=O)c1cc(-c2ccccc2)n[nH]1 | 0 | 0 | 0 | - | 0 | -
CC(C)(C)c1csc(N/N=C/c2cccnc2)n1 | 0 | 0 | 0 | 33.8 | 0 | 0
CC(=O)c1sc(NC(=O)c2ccccc2F)nc1-c1ccccc1 | 0 | 0 | 0 | - | 0 | 88
CN(C)/C=C1\C(=O)N(c2ccc([N+](=O)[O-])cc2)N=C1c1ccccc1 | 0 | - | 0 | 53 | 0 | 0
COc1ccc(NC(=O)Nc2ccc3c(c2)C(=O)N([C@H](C)CO)C[C@@H](C)[C@@H](CN(C)C(=O)Nc2ccccc2)O3)cc1 | - | - | - | 0 | - | -
Clc1ccc(-c2nnc(-c3ccc(Br)o3)o2)c(Cl)c1 | 0 | - | 0 | 0 | 0 | 125.9
CC(=O)c1c(C)[nH]c(C(=O)COC(=O)Cc2ccccc2F)c1C | 0 | 0 | 0 | 56.0 | 0 | -
COc1ccc(NC(=O)c2cc3ccccc3oc2=O)c(OC)c1 | 0 | 0 | 0 | 47.4 | 0 | -
COc1cc(CNc2ccc3[nH]c(=O)[nH]c3c2)ccc1OCc1cccc(C)c1 | 0 | 0 | 0 | 0 | 0 | 0
SMILES | Vif inh | Wnt bcat act | PfHsp90 set2 | esBAF inh | N-glyco inh | MITF act
CCc1nonc1NC(=O)c1oc2cc(C)c(C)cc2c1C | 0 | 0 | 0 | 0 | 0 | 86
C(=NN1CCCCCC1)c1ccccc1 | 0 | 0 | 0 | - | 0 | 0
CCN(CC)c1ccc(NC(=O)c2cc3ccccc3o2)c(C)c1 | 0 | - | 0 | 45 | 0 | 0
O=C(O)CN1C(=O)/C(=C\c2ccc(OC(=O)c3ccco3)cc2)SC1=S | 0 | 33.5 | 0 | - | 0 | 0
Oc1c(C(c2ccc(Cl)cc2)N2CCCC2)cc(Cl)c2cccnc12 (stereo not given) | 0 | 0 | 127.7 | - | 0 | 0
Cc1ccc(/C(O)=C/c2nc3cc(C)ccc3oc2=O)cc1 | 0 | 0 | - | - | 0 | -
O=C(COc1cc(F)ccc1[N+](=O)[O-])Nc1cccc(Br)c1 | 0 | 0 | 0 | 0 | 0 | 0
CCCCOc1ccc(-c2nnn(CCC(=O)N3CCOCC3)n2)cc1 | - | 0 | 0 | 63 | 0 | 0
O=C(CC1SC(N2CCOCC2)=NC1=O)Nc1ccc(F)cc1 (stereo not given) | 0 | 0 | - | 0 | 0 | 0
CC[n+]1c(/C=C/c2ccc(OC)c(OC)c2)ccc2ccccc21 | 0 | 0 | 0 | 80 | 0 | -
C=C(C)n1c(=O)n(Cc2ccc(C)cc2)c2ccccc21 | 69.2 | 0 | 0 | 0 | 0 | 0
CCN(CC)C(=O)c1cn(CC)c(=O)c2cc(OC)c(OC)cc12 | 0 | - | 0 | 0 | 0 | 0
O=c1[nH]c2ccc(NCc3ccc(OCc4ccccc4Cl)cc3)cc2[nH]1 | 0 | 0 | 0 | 0 | 0 | 83
CCN(CC)C(=O)Nc1cnc2ccccc2c1 | 0 | - | 0 | 0 | 0 | 0
O=C(Nc1ccc(F)cc1)c1cccc(C(=O)Nc2ccc(F)cc2)c1 | 0 | 0 | 0 | 0 | 0 | 0
COC(=O)c1ccc(C(=O)Nc2ccc(F)cc2)cc1 | 0 | 0 | 0 | 67 | 0 | 0
c1ccc2c(c1)OCC(c1nnc3sc(-c4ccc5c(c4)OCO5)nn13)O2 (stereo not given) | 0 | - | 0 | 0 | 0 | 0
O=C(Nc1nccs1)c1ccc(COc2ccccc2)o1 | 0 | 0 | 0 | 51.5 | 0 | -
COC(=O)c1cc2c(s1)-c1ccccc1OC2 | 0 | 0 | 0 | 0 | 0 | 0
O=C(NC1CCCCC1)c1cc(-c2ccc(F)cc2)on1 | 0 | 0 | 0 | 59 | 0 | -
CC(=O)N1CCN(c2nc3ccc(Br)cc3s2)CC1 | 0 | 0 | 0 | 54 | 0 | 0
O=C(O)c1ccc(COc2ccc3ccccc3c2)o1 | 0 | 51 | 0 | - | 0 | 0
S=C1NC2=C(CCCC2=C2SCCCS2)C(c2ccccc2)N1 (stereo not given) | 0 | 0 | 0 | - | 0 | 0
CC(C)(C)c1ccc(OCCCC(=O)N2CCOCC2)cc1 | 0 | 0 | 0 | 66 | 0 | 0
CCOC(=O)c1cc(-c2ccccc2)sc1NC(=O)COC(=O)c1cccc(S(N)(=O)=O)c1 | 55 | 0 | 0 | - | 0 | 0
SMILES | Vif inh | Wnt bcat act | PfHsp90 set2 | esBAF inh | N-glyco inh | MITF act
COc1ccccc1CNC(=O)N1CCN(S(=O)(=O)c2ccc(Cl)cc2)CC1 | 0 | 0 | 0 | 0 | 0 | 0
Cc1c(C(=O)Nc2ccc(Br)cc2)cnn1C | 0 | 40 | 0 | - | 0 | 0
O=C(C[C@@H]1CC[C@@H](NS(=O)(=O)c2ccccc2)[C@H](CO)O1)N1CCc2ccccc2C1 | - | - | - | 0 | - | -
COc1ccc(C(=O)/C=C2/C(=O)Nc3ccccc32)cc1OC | 0 | 0 | 0 | 0 | 28.8 | 0
COc1ccc(/C=N/Nc2snc(SC)c2C#N)cc1OC | 0 | - | 0 | 52.5 | 0 | ?
C=CCn1c(SCC(=O)Nc2ccc3c(c2)OCO3)nnc1-c1cc(Br)ccc1O | 0 | 47 | 0 | 0 | 0 | 0
CCOC(=O)c1sc(-c2ccc(OC)cc2)cc1N | - | - | 0 | 76.2 | 0 | 99.0
CCCNC(=O)N1[C@H](CO)[C@H](c2ccc(C#CCN(C)C)cc2)[C@@H]1C#N | - | - | - | 0 | - | -
Brc1ccc2[nH]c3c(c2c1)CCC3 | 0 | 0 | 0 | 0 | 0 | 0
COc1ccc(/C=C/C(=O)O)cc1S(=O)(=O)N1CCCc2ccccc21 | 0 | 0 | 0 | 0 | 0 | 0
